# FBPA coupling cs: coupling enzyme interference in Giardia aldolase counter-screen; coupling enzyme system counterscreen, AmpLite Red fluorescence; activity change, negative = inhibition, % at 58.2 µM, hits read low; 290,000 compounds, 0.67% hits; in the data active = activity change below about -30%
#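 Final compound at 57.5 uM, incubated 10 min at RT with coupling enzyme reagent (glyceraldehyde-3-phosphate), then 20 min with substrate and AmpLite Red detection. Fluorescence read at 525/598 nm; tests interference with the coupling assay, not aldolase inhibition.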
# G9a inh: inhibitors of human histone lysine methyltransferase G9a | G9a H3K9 monomethylation, AlphaScreen, 2 h | AID 504332 | 350,000 compounds, 8.8% hits | Potency, µM (top dose mostly 102 µM), without a hit: top-dose activity, negative = inhibition, usual class: inhibitors; note: potency is the fitted concentration of half-maximal effect; nearly all actives have a fitted effect of over 75% in size
# Target sequence (Q96KQ7 913-1193 limits assumed): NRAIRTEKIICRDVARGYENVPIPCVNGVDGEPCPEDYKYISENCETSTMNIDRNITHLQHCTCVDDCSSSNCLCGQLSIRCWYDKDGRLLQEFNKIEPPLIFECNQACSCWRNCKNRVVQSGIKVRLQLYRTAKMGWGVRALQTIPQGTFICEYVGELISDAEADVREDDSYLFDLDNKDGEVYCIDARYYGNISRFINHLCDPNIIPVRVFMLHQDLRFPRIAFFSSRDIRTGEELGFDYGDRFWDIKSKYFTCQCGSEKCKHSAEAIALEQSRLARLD
#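 Methyltransferase reactions run at room temperature for 2 h (20 nM enzyme, 500 nM biotin-H3K9 peptide, 20 uM SAM) after a 15 min compound preincubation; product detected by AlphaScreen beads and anti-H3K9me1 antibody.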
# Tau fluor cs: counter-screen for tau fibril formation inhibitors. 280,000 compounds, 0.93% hits. tau K18 P301L Alexa594 fluorescence, heparin fibrillization. Potency, µM (highest dose often 57.7 µM), for the others: at the highest dose activity change, negative = decrease. AID 1463; note: potency is the fitted concentration of half-maximal effect; nearly all actives have a fitted effect of over 55% in size
#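 Human K18 P301L tau (15 uM unlabeled plus 0.24 uM Alexa 594-labeled, final) in 100 mM sodium acetate pH 7 was mixed with compound and 20 uM heparin and incubated 6 hr at 37 C.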
# Sfp PPTase inh: inhibitors of Bacillus subtilis Sfp phosphopantetheinyl transferase; Biochemical Sfp PPTase activity, qHTS; Potency, µM, without a hit: largest response in the series, negative = inhibition, hits mostly inhibitors; 310,000 compounds, 3.5% hits;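 note: the enzyme is Sfp with the accession as filed and its product quenches rhodamine fluorescence; potency is the fitted concentration of half-maximal effect; 0% = enzyme reaction without inhibitor and -100% = no enzyme wells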
#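 Sfp 15 nM + cpd, 15 min RT; start w/ rhodamine-CoA 5 uM, BHQ-2-YbbR 12.5 uM (final); 50 mM Hepes pH 7.6, 10 mM MgCl2, 0.01% NP-40, 0.01% BSA; read 525/598 nm at 0 and 30 min.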
# Tau FP inhib: inhibitors of human tau fibril formation | K18 P301L tau heparin fibrillization, Alexa594 FP, 6 h | Potency, µM (series often up to 57.7 µM), inactives show top-dose activity, negative = inhibition, most hits filed as inhibitors | 280,000 compounds, 0.39% hits | AID 1468; note: potency is the fitted concentration of half-maximal effect; nearly all actives have a fitted effect of over 55% in size
# Target sequence (P10636 561-689 P618L limits assumed): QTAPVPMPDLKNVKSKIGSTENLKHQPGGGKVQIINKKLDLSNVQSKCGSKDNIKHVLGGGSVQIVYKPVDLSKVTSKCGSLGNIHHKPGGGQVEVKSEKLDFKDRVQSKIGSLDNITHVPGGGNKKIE
#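 Human tau K18 […] P301L fragment, 15 uM unlabeled plus 0.24 uM Alexa 594-labeled tau (final), with compound and 20 uM heparin in 100 mM sodium acetate pH 7; 6 hr at 37 C, then Alexa 594 FP read.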
# Tau ThT inhib: inhibitors of human tau fibril formation, thioflavin T binding | 270,000 compounds, 2.1% hits | AID 1460 | P10636 | Potency, µM (doses to about 57.4 µM), for inactives: at the highest dose activity, negative = inhibition, usual class: inhibitors | recombinant tau K18 P301L (four-repeat tau fragment), heparin-induced fibrillization, ThT fluorescence; note: potency is the fitted concentration of half-maximal effect; nearly all actives have a fitted effect of over 55% in size
#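 Tau K18 P301L fragment (15 uM unlabeled plus 0.24 uM Alexa 594-labeled) in 100 mM sodium acetate pH 7 with compound, fibrillization induced by 20 uM heparin for 6 hr at 37 C. Thioflavin T (30 uM) added, fluorescence read after 1 hr (ex 450, em 510 nm).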
# An asterisk follows results filed as active; u = inconclusive; x = no result given; ! = not confirmed by another sample; [ ] = dose if it differs, or a comment. A selection: hits, their analogues and other compounds. The true share with any hit is near 11%. Unless noted, calls come from the whole dose curve; as a rule, active = well fitted curve in the direction sought with a large enough effect; inconclusive = small, poorly fitted or top-dose-only effect, or another doubt; inactive = no such curve, though single readings can be large; an effect the other way counts as inactive or inconclusive. Unless noted, % is set by controls: 0 for no effect and ±100 for the full control effect.
SMILES,FBPA coupling cs,G9a inh,Tau fluor cs,Sfp PPTase inh,Tau FP inhib,Tau ThT inhib
CN1C/C(=C/c2ccsc2)C(=O)/C(=C/c2ccsc2)C1,2,u,2%,-14%,5%,-11%
CC1=NCC(C)c2c1[nH]c1ccccc21 (stereo unspecified),0,13µM*,-15%,-13%,3%,u
CCOC(=O)c1[nH]c2c(c1Cc1ccccc1OC)C(=O)CC(c1ccc(OC)cc1)C2 (stereo unspecified),x,-28%[59 µM],-23%,x,-15%,-5%
N=c1n(-c2ccccc2)c(O)cc(=O)n1-c1ccccc1,-3,6%[0.0925 µM],-9%,5%,-11%,u
Oc1c(C(c2ccccc2Cl)N2CCCC2)ccc2cccnc12 (stereo unspecified),-6,11µM*,-3%,2%,2%,u
Cn1cc([N+](=O)[O-])c(C(=O)Nc2cc(Oc3ccccc3)cc([N+](=O)[O-])c2)n1,0,-22%[59 µM],u,-9%,3%,-13%
COc1ccc(C(C#N)N2CCC(c3ccccc3)=N2)cc1OC (stereo unspecified),0,18µM*,-3%,13%,-1%,u
COC(=O)C1=C(C(=O)OC)[C@@H]2N(C)c3ccc(OC)cc3[C@@]23C[C@@H](C(=O)OC)N(C(=O)c2cccs2)C3=N1,-7,40µM*,6%[11.6 µM],11%,7%[11.6 µM],9%[11.5 µM]
CC(=O)[C@@H]1[C@H]2[C@H](C(=O)[C@H]3OC[C@@H]2O3)[C@H]2C=Cc3ccccc3N21,-17,x,u,45µM*,u,16µM*
CCC(C)C(=O)OC1CC(C)C=C2C=CC(C)C(CCC3CC(O)CC(=O)O3)C21 (stereo unspecified),3,x,3%,10%,3%,0%
CCOC(=O)c1oc2cccc(OCC(O)CNC(C)C)c2c1C (stereo unspecified),-76*,u,-9%,28µM*,-2%,-2%
CCn1cc(CCC(=O)NCCN2CCOCC2)c2ccccc21,2,2%,x,16%,x,x
COc1ccccc1N1CCN(C(=O)c2cc3c(=O)oc4ccccc4c3s2)CC1,x,6%[59 µM],-10%,x,-11%,-7%
CCN1C=C(Cc2ccc(F)cc2)C2=C(C1)C(c1ccc(F)cc1)C(C#N)=C(N)O2 (stereo unspecified),-9,u,-24%,8%,-11%,u
CCCCn1c(N)c(N(Cc2ccccc2OC)C(=O)c2cc(=O)[nH]c3ccccc23)c(=O)[nH]c1=O,x,35µM*,x,x,x,x
Cc1oc(-c2ccccc2Cl)nc1CSc1nc2ncccc2[nH]1,x,-32%[59 µM],-9%,x,4%,-10%
CCN(C(=O)CSc1nnc(Cn2nnc3ccccc32)o1)c1nc(C)cs1,1,u,5%,20µM*,6%,-7%
CC(C)CCNC(=O)CCCN1C(=O)c2ccccc2Sc2ncccc21,x,-2%[59 µM],-12%,x,-7%,-4%
CCOC(=O)CN1C(=O)C(=O)c2cccc(C)c21,-48*,u,-5%,-3%,u,-13%
COc1cc2c(cc1OC)C1O[C@](CCCCN3C(=O)c4ccccc4C3=O)(C2)OC2=C1C(=O)CC(C)(C)C2,-12,-126%[2.33 µM],x,-14%,x,x
O=C(O)c1cnn2c(C(F)(F)F)cc(-c3ccco3)nc12,2,50µM*,1%,4%,4%,-11%
COc1ccccc1CNC(=O)c1cccs1,1,2%[59 µM],3%,11%,4%,3%
Cc1ccc(C(=O)CSc2ncn[nH]2)cc1,1,5.6µM*,6%,u,-4%,-2%
CCCN1C(=O)C(O)(CC(=O)c2ccc(OC)c(OC)c2)c2ccccc21 (stereo unspecified),x,10%[59 µM],0%,x,-9%,12%
Cc1cccc(Cn2c(=O)n(CCc3ccccc3)c(=O)c3sc4ccccc4c32)c1,x,12%[59 µM],-10%,x,-5%,-1%
SMILES,FBPA coupling cs,G9a inh,Tau fluor cs,Sfp PPTase inh,Tau FP inhib,Tau ThT inhib
CCN(CC)c1ncnc2sc3c(c12)CCC3,0,40µM*,-14%,-4%,-2%,-16%
O=C(Oc1coc(CSc2ncccn2)cc1=O)c1ccco1,1,-7%,-10%,89µM*,3%,-19%
O=c1c2oc3ccccc3c2[nH]c(=S)n1-c1ccc(F)cc1,-2,50µM*,-15%,79µM*,-5%,-17%
Cc1cc(C2=NNC(=NC3CC3)SC2)c(C)n1-c1c(C)n(C)n(-c2ccccc2)c1=O,-3,u,-15%,u,-10%,u
CC(C)(C)c1ccc(S(=O)(=O)/C=C/C#N)cc1,x,0.95µM*,0%,x,-9%,u
c1cnc2c(c1)ccc1cccnc12,-66*!,13µM*,-15%,2.5µM*,u,28µM*
Cc1ccc(N2CC(C(=O)Nc3nnc(SCc4ccccn4)s3)CC2=O)cc1 (stereo unspecified),1,45µM*,x,18%,x,x
COc1cc(OC)cc(C(=O)Nc2ccc(Nc3ccccc3)cc2)c1,-2,35µM*,x,6%,x,x
CCN(CC)c1ccc(CNC23CN4CN(CN(C4)C2)C3)cc1,-1,3.2µM*,u,12%,-1%,u
O=C(NCc1n[nH]c(=S)n1-c1ccc(Cl)c(Cl)c1)c1ccc(S(=O)(=O)N2CCOCC2)cc1,1,8.9µM*,-8%,-20%,-8%,-5%
CCOc1ccc(-n2nnnc2SCC(=O)Nc2ccc(NC(C)=O)cc2)cc1,0,-3%,x,13%,x,x
O=C(O)c1cccc(N/N=C/c2ccc(-c3ccccc3)cc2)c1,7,25µM*,u,-10%,-6%,14µM*
CCOC(=O)c1[nH]c2ccc(F)cc2c1NC(=O)c1cc(OC)c(OC)c(OC)c1,-10,-44%[12.7 µM],u,-4%,u,-10%
Cc1ccc(C)c(NS(=O)(=O)c2ccc3c(c2)n(C)c(=O)n3C)c1,x,2%[59 µM],-9%,x,-3%,-4%
CN(CCNC(=O)c1ccc(/C=N/O)nc1)Cc1ccccc1,1,25µM*,-5%,-9%,-11%,-5%
COC(=O)c1ccc(N2CCN(C)CC2)c(NC(=O)c2cccs2)c1,1,u,x,15%,x,x
CCn1c(CC(=O)Nc2cccc(OC)c2)nnc1SCC(=O)Nc1nccs1,-3,56µM*,-5%,0%,-1%,-10%
CCn1c(SCC(=O)N2CCCC2)nnc1-c1ccc(N)cc1,6,1.1µM*,5%,-10%,9%,7%
COC(=O)[C@@H](NC(=O)/C=C/c1ccc(OC)cc1)C(C)C,3,-4%,-4%,14%,-6%,-4%
CCOC(=O)N1CCN(C(=O)c2ccc3c(c2)NC(=O)/C(=C/c2ccccc2)S3)CC1,-1,15%[59 µM],x,-12%,x,x
C=C(C)CSc1nc2sc3c(c2c(=O)n1Cc1ccccc1)CC(C)(CC)OC3 (stereo unspecified),x,3%[59 µM],-1%,x,3%,u
COc1ccc2cc(CNc3ccc(C)cc3)c(=O)n(CC(=O)Nc3cccc(Cl)c3C)c2c1,x,u,u,x,14%,4%
CCOC(=O)C1=C(C)NC2=C(C(=O)CC(c3ccc(OC)c(OC)c3)C2)C1c1ccc(C)o1 (stereo unspecified),-1,3%[59 µM],2%,-6%,10%,-9%

# Source: PubChem
